Test results as given in the supplement of paper PMC7156485.
± gives the standard deviation of the averaged measurements.

Key:
Conditions in all cases: concentration: 10 µM; 24 h
HCC1569 [1] = test: cell number relative to DMSO (% of DMSO); higher = more cells (less growth inhibition / toxicity)
Method in brief: (§1)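 Compounds were applied at 10 µM for 24 h at 37 °C, in triplicate, to HCC1569 and TDF cells. The cells were then fixed and stained for H1.0, and nuclei were counterstained with DAPI. Nuclear H1.0 intensity or cell number is reported relative to the plate control as a percent, taking the median of replicates. Smoothing for positional effects was applied to HCC1569 values only.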

TDF [2] = test: as above
Method in brief: as §1

TDF [3] = test: H1.0 immunofluorescence intensity relative to DMSO (% of DMSO); higher = stronger H1.0 induction, active = 120 or more
Method in brief: as §1

HCC1569 [4] = test: H1.0 immunofluorescence intensity relative to DMSO (% of DMSO); higher = stronger H1.0 induction, active = 140 or more
Method in brief: as §1
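For H1.0 immunofluorescence intensity relative to DMSO in this document: TDF is a line of transformed human dermal fibroblasts of mesenchymal origin.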
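For cell number relative to DMSO in this document: TDF denotes transformed human dermal fibroblasts of mesenchymal origin.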

SMILES	cell number (HCC1569 [1])	cell number (TDF [2])	H1.0 immunofluorescence intensity (TDF [3])	H1.0 immunofluorescence intensity (HCC1569 [4])
Br.Br.N=C(N)SCCc1cccc(CCSC(=N)N)c1 [1,3-PBIT dihydrobromide]	117	113	97.4 (inactive)	98.4 (inactive)
Cl.O=C(O)C1=CCCN(CCON=C(c2ccccc2)c2ccccc2)C1 [NO-711 hydrochloride]	100	93.9	94.2 (inactive)	97.9 (inactive)
CC(C)(C)c1cnc(CSc2cnc(NC(=O)C3CCNCC3)s2)o1	105	102	95 (inactive)	100 (inactive)
COC1C=COC2(C)Oc3c(C)c(O)c4c(c3C2=O)C(=O)C(=CNN2CCN(C)CC2)C(=C4O)NC(=O)C(C)=CC=CC(C)C(O)C(C)C(O)C(C)C(OC(C)=O)C1C (configuration not stated) [Rifampicin]	104.2 ± 0.92	106 ± 1.9	94.5 (inactive)	103 (inactive)
COc1c2occc2c(OC)c2c(=O)cc(C)oc12 [Khellin]	101	76.6	111 (inactive)	100 (inactive)
CCC(NC(C)C)C(O)c1ccc(O)c(O)c1.CS(=O)(=O)O (configuration not stated) [Isotharine mesylate]	103	112	92.8 (inactive)	91.5 (inactive)
C[N+](C)(C)CCC(=O)c1cccc2ccccc12.[I-] [2-(alpha-Naphthoyl)ethyltrimethylammonium iodide]	92.7	81.5	101 (inactive)	91.6 (inactive)
COC(=O)[C@@H](N)CSCC=C(C)CCC=C(C)CCC=C(C)C [S-Farnesyl-L-cysteine methylester]	106	94.7	95.6 (inactive)	103 (inactive)
O=c1[nH]c(=O)c2nc3ccccc3nc2[nH]1 [Alloxazine]	101	91.6	101 (inactive)	92.1 (inactive)
CCC12CCCN3CCc4c(n(c5ccccc45)C(=O)C1)C32 (single isomer, unassigned; (-)) [(-)-Eburnamonine]	83.7	58.5	118 (inactive)	113 (inactive)
C[C@H](CCC(=O)O)[C@H]1CC[C@H]2[C@@H]3C[C@H](O)[C@@H]4C[C@H](O)CC[C@]4(C)[C@H]3CC[C@]12C [(3alpha,5beta,6alpha)-3,6-dihydroxycholan-24-oic acid]	101	98.6	97.3 (inactive)	106 (inactive)
O=C(c1ccc(Cl)c(S(=O)(=O)NCC2CCCO2)c1)N1CCN(c2ncccn2)CC1 (configuration not stated) [Adenosine Kinase Inhibitor]	86.3	103	89.5 (inactive)	116 (inactive)
Cc1[nH]ccc2c1[nH]c1cc(=O)ccc12.Cl.O.O	94	94.7	97.1 (inactive)	94.2 (inactive)
O=C(O)c1cccnc1C(=O)O [Quinolinic acid]	106	102	90.7 (inactive)	99.9 (inactive)
COc1cc2ncnc(Nc3ccc(NC(=O)c4ccccc4)cc3)c2cc1OC [Aurora Kinase Inhibitor II]	77.8	54.8	111 (inactive)	133 (inactive)
CC1CCC2(OC1)OC1CC3C4CCC5CC(O)CCC5(C)C4CCC3(C)C1C2C (configuration not stated) [Sarsasapogenin]	100	105	106 (inactive)	107 (inactive)
CC1(NC(=O)CBr)CCC(C(C)(C)NCC(O)COc2cccc3[nH]ccc23)CC1 (racemic)	95.8	98.3	93.2 (inactive)	103 (inactive)
CN1CCc2cc(Cl)c(O)cc2C(c2ccccc2)C1.Cl (configuration not stated)	103	104	88.5 (inactive)	94.6 (inactive)
O=c1[nH]c(=O)n(C2CC(O)C(CO)O2)cc1F (configuration not stated) [Floxuridine]	81.3	61.1	112 (inactive)	119 (inactive)
CC(C)(CO)C(O)C(=O)NCCC(=O)O (configuration not stated) [Pantothenic acid]	104	95.9	106 (inactive)	98.2 (inactive)
Cn1cnc2c(NCc3ccccc3)nc(NCCO)nc21 [Olomoucine]	100	121	98.6 (inactive)	94.1 (inactive)
CCCCCCCCCCCCCCCC(=O)NCC(COP(=O)([O-])OCC[N+](C)(C)C)OC (racemic) [rac-2-Methoxy-3-hexadecanamido-1-propylphosphocholine]	75.4	65	185 (active)	142 (active)
CC1CCC(C(C)(C)O)CC2=C1CCC2C (single isomer, unassigned; (-)) [(-)-Guaiol]	99.2	102	102 (inactive)	106 (inactive)
COc1cccc2oc(-c3ccccc3)cc(=O)c12 [5-Methoxyflavone]	99.7	84.4	100 (inactive)	98.8 (inactive)

SMILES	cell number (HCC1569 [1])	cell number (TDF [2])	H1.0 immunofluorescence intensity (TDF [3])	H1.0 immunofluorescence intensity (HCC1569 [4])
COc1cc2c3cc1Oc1c(OC)c(OC)cc4c1C(Cc1ccc(OC(=O)c5ccc([N+](=O)[O-])cc5)c(c1)Oc1ccc(cc1)CC3N(C)CC2)N(C)CC4 (configuration not stated) [E6 Berbamine]	90.2	95.2	98.8 (inactive)	97.7 (inactive)
COc1nc(C)nc(Cl)c1NC1=NCCN1.Cl [Moxonidine hydrochloride]	102	102	92 (inactive)	90.3 (inactive)
CCOC(=O)C(CCc1ccccc1)NC(C)C(=O)N1CCCC1C(=O)O (configuration not stated) [Enalapril]	104	106	98.8 (inactive)	118 (inactive)
CCn1cc(C(=O)O)c(=O)c2cc(F)c(N3CCN(C)CC3)cc21.CS(=O)(=O)O.O.O [Pefloxacine mesylate dihydrate]	103	111	96.4 (inactive)	109 (inactive)
Nc1nc(OCc2ccccc2)c2[nH]cnc2n1 [O6-benzylguanine]	102	96.6	101 (inactive)	95.8 (inactive)
O=C(Nc1cc(Cl)cc2c1[nH]c1cnccc12)c1cccnc1 [IKK Inhibitor X]	98.7	91.8	101 (inactive)	106 (inactive)
COC1(C2=NCCN2)COc2ccccc2O1.Cl (configuration not stated)	104	108	89.4 (inactive)	102 (inactive)
CCCCCN(C)CCC(O)(P(=O)(O)O)P(=O)(O)O [Ibandronate]	103	100	98.4 (inactive)	97.2 (inactive)
CN(N=O)C(=O)NC1C(O)OC(CO)C(O)C1O (configuration not stated) [Streptozocin]	101	102	96.1 (inactive)	87.6 (inactive)
CCCCCCCCC=CCCCCCCCCCCCC(=O)O [13(Z)-Docosenoic acid]	104	108	95.2 (inactive)	102 (inactive)
Nc1ccn(C2OC(CO)C(O)C2O)c(=O)n1 (configuration not stated) [Cytarabine]	79.6	51.3	105 (inactive)	102 (inactive)
Br.C=CCN1CCc2c(cc(O)c(O)c2Br)C(c2ccccc2)C1 (stereo not drawn) [R(+)-6-Bromo-APB hydrobromide]	89.1	87.2	89.7 (inactive)	99.2 (inactive)
CCC1=CC2CN(C1)Cc1c([nH]c3ccccc13)C(C(=O)OC)(c1cc3c(cc1OC)N(C)C1C(O)(C(=O)OC)C(OC(C)=O)C4(CC)C=CCN5CCC31C54)C2 (configuration not stated) [Vinorelbine]	56.9 ± 1.3	9.75 ± 0.33	167 (active)	153 (active)
Oc1cccc(-c2nc(N3CCOCC3)c3oc4ncccc4c3n2)c1	56.8	70	88 (inactive)	205 (active)
O=C(NCCCN1CCOCC1)c1cnn2c(-c3ccccc3)cc(-c3ccccc3)nc12	95.3	84.3	97.2 (inactive)	119 (inactive)
O=C(COc1ccc(C(=O)c2ccccc2)cc1)NC1CCN(Cc2ccccc2)CC1 [2-(4-benzoylphenoxy)-N-(1-benzyl-4-piperidinyl)acetamide]	81.9	78.3	118 (inactive)	158 (active)
CCCCCC(O)C=CC1C(O)CC(O)C1CC(=O)CCC(=O)O (configuration not stated) [2,3-Dinor-6-keto-prostaglandin F1a]	103	114	88.8 (inactive)	101 (inactive)
CCCCCC=CCC=CCC=CCCCCCCC(=O)O [8(Z), 11(Z), 14(Z)-Eicosatrienoic Acid]	97.9	101	97.9 (inactive)	98.7 (inactive)
CC(C)CCNC(=O)C(CC(C)C)NC(=O)C1OC1C(=O)O (configuration not stated)	106	96.1	100 (inactive)	92.5 (inactive)
CC1(C)CCC(C)(C)c2cc(C3(c4ccc(C(=O)O)cc4)OCCO3)ccc21	100	99	92.3 (inactive)	92.2 (inactive)
Nc1nnc(-c2cccc(Cl)c2Cl)c(N)n1 [Lamotrigine]	99.6 ± 2.1	105 ± 2	87.7 (inactive)	101 (inactive)
CCCCCC(O)C=CC1=C(CCCCCCC(=O)O)C(=O)CC1 (configuration not stated) [Prostaglandin B1]	101 ± 2.6	108.4 ± 0.5	97.7 (inactive)	101 (inactive)
CC(Oc1c(Cl)cccc1Cl)C1=NCCN1.Cl (configuration not stated) [Lofexidine.HCl]	98.9	107	100 (inactive)	96.1 (inactive)
CC(C)CCNC(C)C1CCC2C3CC=C4CC(O)CCC4(C)C3CCC12C (configuration not stated) [22-Azacholesterol]	104	98.5	104 (inactive)	110 (inactive)
